The campaign covered roughly 310,000 compounds. About 2,200 (0.71%) showed an effect of 50% or more. The effect is printed as a negative number. This excerpt belongs to a sample that is enriched for strong results.
What follows are compounds tested against human ether-à-go-go-related gene (hERG) potassium channel (human, UniProt Q12809) (assay: primary screen, population patch clamp on CHO cells stably expressing hERG; higher = less effect of the substance).
Procedure: Briefly, Chinese hamster ovary (CHO) cells stably expressing the hERG channel were dislodged from tissue culture flasks and dispensed into PPC plates. […] During the recording, background leak currents were estimated by a 100 ms step to -80 mV from an initial holding potential of -70 mV and subtracted from the subsequent current measurement. The campaign was conducted in two phases using slight differences in recording protocol. In the first phase, the initial voltage pulse used a 100 ms step to -30 mV from a holding potential of -70 mV, a 2 s conditioning step to +25 mV, and a 2 s test step to -30 mV. During the second phase of the screen, the potential during the conditioning step was raised to +45 mV. In both phases of the campaign, a secondary voltage pulse was applied using the same parameters as the second phase initial pulse. The initial and secondary pulses were applied in the absence of compound, and upon application of 1 μM and 10 μM test concentrations. Small molecule effects on hERG current density were quantified by […].

human ether-à-go-go-related gene (hERG) potassium channel, sequence (Q12809 whole entry, looked up): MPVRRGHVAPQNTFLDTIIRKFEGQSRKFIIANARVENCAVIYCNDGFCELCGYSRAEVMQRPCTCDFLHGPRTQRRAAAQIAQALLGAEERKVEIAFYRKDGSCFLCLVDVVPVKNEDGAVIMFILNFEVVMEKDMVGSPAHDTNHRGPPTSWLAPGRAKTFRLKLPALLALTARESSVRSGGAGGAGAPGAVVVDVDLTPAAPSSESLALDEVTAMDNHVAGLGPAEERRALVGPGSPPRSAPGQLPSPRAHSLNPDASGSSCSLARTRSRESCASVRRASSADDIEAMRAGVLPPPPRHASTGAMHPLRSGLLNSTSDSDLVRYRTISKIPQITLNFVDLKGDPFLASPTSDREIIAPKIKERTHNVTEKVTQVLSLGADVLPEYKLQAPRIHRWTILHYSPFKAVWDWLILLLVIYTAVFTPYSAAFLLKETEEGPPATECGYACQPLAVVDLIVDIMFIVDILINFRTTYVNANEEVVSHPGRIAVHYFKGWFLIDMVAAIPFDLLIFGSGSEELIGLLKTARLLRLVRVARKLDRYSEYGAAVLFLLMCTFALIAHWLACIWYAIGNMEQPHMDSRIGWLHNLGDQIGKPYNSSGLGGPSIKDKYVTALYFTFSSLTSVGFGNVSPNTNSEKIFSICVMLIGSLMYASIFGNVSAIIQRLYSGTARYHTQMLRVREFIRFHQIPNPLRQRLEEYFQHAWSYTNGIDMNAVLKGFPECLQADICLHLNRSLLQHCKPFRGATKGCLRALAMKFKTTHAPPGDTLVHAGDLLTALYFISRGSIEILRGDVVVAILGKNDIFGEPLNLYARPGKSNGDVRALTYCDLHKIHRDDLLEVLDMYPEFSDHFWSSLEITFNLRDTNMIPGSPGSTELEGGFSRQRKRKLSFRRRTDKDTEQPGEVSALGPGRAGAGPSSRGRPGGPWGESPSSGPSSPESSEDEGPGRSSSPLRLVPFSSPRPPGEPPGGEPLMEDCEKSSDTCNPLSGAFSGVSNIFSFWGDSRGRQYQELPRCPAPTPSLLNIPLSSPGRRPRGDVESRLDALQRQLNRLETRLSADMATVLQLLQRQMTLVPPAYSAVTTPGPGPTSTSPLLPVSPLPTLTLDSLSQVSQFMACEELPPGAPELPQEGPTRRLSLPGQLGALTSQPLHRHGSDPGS

| Structure (SMILES) | hERG current change (%, negative = inhibition) at 1uM [%] |
| --- | --- |
| S=C(c1ccc(-c2ccccc2)cc1)N1CCOCC1 | 7.87 |
| CC(NC(=O)C1CCC1)c1ccc2c(c1)OCO2 (centres unmarked) | -3.43 |
| Cc1cc(C)c2c(CN3CCN(Cc4ccc5c(c4)OCO5)CC3)cc(=O)oc2c1C | 2.67 |
| COc1ccc(Nc2nc(N)nc(CN3CCC(C)CC3)n2)cc1 | -50.7 |
| Cl.Fc1ccc(C(OCCN2CCN(CCCc3ccccc3)CC2)c2ccc(F)cc2)cc1 | -71.3 |
| Cc1ccc(C(=O)N/C(=C\c2ccc(-c3ccccc3[N+](=O)[O-])o2)C(=O)NCCCN(C)C)cc1 | -14.9 |
| CC(=O)n1nc(-c2ccccc2)nc1NCc1cccs1 | 7.45 |
| COc1ccc(CNc2nc3c(c(=O)n(Cc4ccc(Br)cc4)c(=O)n3C)n2C)cc1 | -10.5 |
| NC(=O)C1CCCN(CC(O)COCc2ccc(Cl)cc2)C1.O=C(O)C(=O)O (centres unmarked) | 11.5 |
| CCOC(=O)N(NC(=O)C(O)(CC(C)C)CC(C)C)c1ccccc1 | 6.37 |
| COc1cccc(-c2nc(CS(=O)(=O)CC(=O)NCCC(C)C)c(C)o2)c1 | 14.4 |
| Cc1sc2ncnc(NC3CCN(Cc4ccccc4)CC3)c2c1C | -56.9 |
| COc1ccc(C(=O)NC2CCN(Cc3c(F)cccc3Cl)CC2)cc1OC | 10.1 |
| CC(C)c1ccc(CN2CCC(Oc3ccc(C(=O)N4CCCC4)cc3)CC2)cc1 | -33.7 |
| Cc1sc2nc(CSc3ccccc3)nc(NCCN(C)C)c2c1C | -50.1 |
| O=C1C=C(NCc2ccncc2)CC(c2ccccc2)C1 (centres unmarked) | -22.8 |
| CN(CC(=O)NCc1ccc(F)cc1)Cc1ccc(Br)cc1 | 2.94 |
| COc1ccc(S(=O)(=O)N2N=C(c3ccc(NS(C)(=O)=O)cc3)CC2c2ccco2)cc1 (centres unmarked) | -69.6 |
| O=C(Nc1ccnn1C1CCN(C/C=C/c2ccc(F)cc2)CC1)C1CCCC1 | -79.3 |
| c1ccc(CNc2c3ccccc3nc3ccccc23)cc1 | -74.5 |
| O=C(NNS(=O)(=O)c1ccc(F)cc1)c1ccccc1O | 13.6 |
| O=S(=O)(c1cccs1)N1CN(C2CCCCC2)c2nc3ccccc3nc21 | 0.376 |

| Structure (SMILES) | hERG current change (%, negative = inhibition) at 1uM [%] |
| --- | --- |
| CCOC(=O)c1nc2cc3n(c(C)c-2c1C)C(C)C(CC)=C3C.Cl (centres unmarked) | -39.5 |
| COc1ccc(CN2CCN(Cc3cc(=O)oc4cc(C)ccc34)CC2)c(OC)c1OC | -87.6 |
| O=C(NCCc1ccccn1)C1CC(=O)N(Cc2ccccc2Cl)C1 (centres unmarked) | 4.09 |
| CCOC(=O)N1CCN(CCC(=O)Nc2ccc(OC)cc2OC)CC1 | 3.55 |
| CC(C)(C)Sc1ccc([N+](=O)[O-])cc1C(=O)Nc1ccncc1 | 0.86 |
| COc1ccccc1C(=O)NCC(=O)NC(C)c1ccc(-n2ccnc2)cc1 (centres unmarked) | -2.86 |
| Cn1c(SCCCC(=O)c2ccc(Br)cc2)nnc1-c1ccncc1 | -51.1 |
| O=C(c1ccccc1)c1c[nH]c(C(=O)C(Cl)(Cl)Cl)c1 | 16 |
| O=c1cc(-c2ccccc2[N+](=O)[O-])oc2ccccc12 | 7.73 |
| COC(=O)c1cc(OC)c(OC)cc1NC(=O)C(C)c1ccc([N+](=O)[O-])cc1 (centres unmarked) | 8.84 |
| Cl.c1ccc(CNc2nc(NCc3ccccc3)c3ccccc3n2)cc1 | 16.8 |
| CC(=O)OC1C(N2CCCCC2)c2c(ccc(/C=C/C(=O)N3CCCCC3)c2O)OC1(C)C (centres unmarked) | 8.42 |
| CN1/C(=C/C=C(C#N)C#N)C(C)(C)c2ccccc21 | 10.9 |
| COc1cccc(-c2nc(OC(C)C)c3ccccc3n2)c1 | 7.09 |
| Cc1ccccc1NCc1ccc(O)c2ncccc12 | 8.46 |
| CC(=O)N1CCc2cc(Br)cc(S(=O)(=O)CCC(=O)N3CCN(c4ccccn4)CC3)c21 | 6.2 |
| COc1ccc(C(=O)OCCc2sc[n+](CC(=O)c3ccccc3)c2C)cc1.[Br-] | 9.69 |
| Cc1cc2oc(C(=O)N(Cc3ccccc3)c3ccccn3)cc(=O)c2cc1Cl | 10.6 |
| COc1ccc(-c2[nH]ncc2CN(C)C(C)c2ccncn2)c(F)c1 (centres unmarked) | 1.94 |
| COc1ccc(C(=O)C2CCCN(Cc3ccccn3)C2)c(OC)c1 (centres unmarked) | -3.83 |
| Cc1cc(N2CCN(C)CC2)n2nc(-c3ccc(Cl)cc3)nc2n1 | -67.2 |
| CN(C)CCCNC(=O)c1ccc(Cl)c(S(=O)(=O)N2CCCCCC2)c1.Cl | -70 |

| Structure (SMILES) | hERG current change (%, negative = inhibition) at 1uM [%] |
| --- | --- |
| CCOc1ccc(NC(=O)CC2C(=O)N(c3cccc(OC)c3)C(=O)N2CCOC)cc1 (centres unmarked) | 3.67 |
| CCN=C1SC(CC(=O)Nc2ccc(C(F)(F)F)cc2)C(=O)N1CC (centres unmarked) | 1.51 |
| O=C(/C=C/c1cccc([N+](=O)[O-])c1)OC1CCCCC1=O (centres unmarked) | 9.96 |
| CCc1ccc(CNCc2cccnc2)cc1 | 9.07 |
| O=Cc1c(NCCc2ccc(F)cc2)c2ccccc2[nH]c1=O | 4.06 |
| Cc1ccc(N(C)S(=O)(=O)c2cccc(C(=O)Nc3ccc(C)cn3)c2)cc1 | 15.7 |
| Cc1cc(=O)oc2cc(OCCCN3C(=O)c4ccccc4C3=O)ccc12 | -0.574 |
| CCCCN(CCCC)CC(O)COc1ccccc1Br.Cl (centres unmarked) | 1.61 |
| COCCCn1c(SCC(=O)Nc2ccc3c(c2)OCCO3)nnc1-c1ccoc1C | 1.88 |
| CCOC(=O)C1(CCCc2ccccc2)CCN(Cc2nccn2CC)CC1 | -45.8 |
| CCCNC(=O)CN(Cc1ccccc1F)S(=O)(=O)c1ccc(C)cc1 | 5.85 |
| CCc1ccc(-c2nc(CN3CCC(C(=O)NCCN(CC)c4ccccc4)CC3)c(C)o2)cc1 | -15.6 |
| COc1ccc(CCc2nc(-c3cccs3)no2)cc1 | 5.28 |
| CCCCNC(=O)/C(=C\c1ccc([N+](=O)[O-])o1)NC(=O)c1ccccc1 | -6.47 |
| COc1cc(O)c(C(CCN2CCCCC2)c2ccc(N(C)C)cc2)c(OC)c1 (centres unmarked) | 10.3 |
| Cc1ccc(CN2C3CCCC2CC(NC(=O)c2ccc(F)cc2)C3)cc1 (centres unmarked) | -77 |
| O=C(Nc1ccc(OC(F)(F)F)cc1)C1CCCN(S(=O)(=O)c2cccnc2)C1 (centres unmarked) | -4.09 |
| COc1cc2c(cc1OC)CN(C(=O)COc1ccccc1[N+](=O)[O-])CC2 | 9.5 |
| CCOC(=O)C1=C(N)OC2=C(C(=O)CC(C)(C)C2)C1c1ccco1 (centres unmarked) | -7.98 |
| COc1cccc(CN2CCN(Cc3nc(C(C)C)cs3)CC2CCO)c1 (centres unmarked) | -20 |
| Cc1ccc(Nc2nc(N)nc(CN3CCN(Cc4ccc5c(c4)OCO5)CC3)n2)cc1Cl | -34.6 |
| CCN(CC)CCCNC(=S)Nc1ccc(Br)cc1 | -8.09 |

| Structure (SMILES) | hERG current change (%, negative = inhibition) at 1uM [%] |
| --- | --- |
| O=C(NCc1ccc2c(c1)OCO2)c1cnc2ccccn2c1=O | 5.17 |
| O=C(CCCc1ccccc1)N1CCN(c2ccc([N+](=O)[O-])cc2)CC1 | -48.2 |
| CC1CCC(C(C)C)C(OC(=O)C[n+]2cc(-c3ccc(Cl)cc3)n3c2CCC3)C1.[Cl-] (centres unmarked) | -25.6 |
| COc1cccc(OC)c1NC(=O)C1CCCN1C(=O)NCc1ccccc1 (centres unmarked) | 3.69 |
| COc1ccc(CCn2c(=N)c(C(=O)NCC3CCCO3)cc3c(=O)n4ccccc4nc32)cc1OC (centres unmarked) | -79.9 |
| O=C(C1CCN(CC2CC=CCC2)CC1)N(CCc1ccccc1)Cc1ccccc1 (centres unmarked) | -47 |
| O=C(CCC(=O)N1CCOc2ccc(Cl)cc21)NCCCN1CCN(Cc2ccccc2)CC1 | -63.7 |
| CC1CN(C(=O)CCC(=O)NCc2ccccc2)c2cc(Cl)ccc2O1 (centres unmarked) | 0.521 |
| CN1CCCN(C(=O)c2ccc(Cl)s2)CC1 | -50.5 |
| CC(C)OCCCn1c(=NC(=O)c2ccncc2)c(C#N)cc2c(=O)n3ccccc3nc21 | -63.4 |
| COCCCNCCCCOc1ccc(Br)cc1C.O=C(O)C(=O)O | -24 |
| Cc1cc2c(cc1C)N(Cc1ccc(Cl)cc1)C1=NCCCN12 | -28.4 |
| O=C(NCCN1CCOCC1)/C(=C\c1ccc(F)cc1)NC(=O)c1ccccc1 | -51.7 |
| O=C(CSCc1ccccn1)Nc1ccccc1 | -0.275 |
| CCOC(=O)C1(Cc2ccccc2)CCN(Cc2ccc(C)s2)CC1 | -2.06 |
| CN1CC(=O)Nc2ccc([N+](=O)[O-])cc2C1=O | 17.6 |
| O=C1CCCc2c1nn(-c1ccccc1)[n+]2[O-] | 6.47 |
| O=S(=O)(NCCN1CCCC1)c1ccc(Br)cc1 | 3.89 |
| CC(CN1CCOCC1)OC(=O)C1COc2ccccc2O1.Cl (centres unmarked) | 7.15 |
| COc1ccc(-c2csc(N(CCCN(C)C)C(=O)c3ccccc3C)n2)cc1.Cl | -2.13 |
